Read-out in assay [1]: Tissue Factor, F3 (gene 2152)
Nature of the assay: BSK_CASM3C_TissueFactor: BioMAP Diversity Plus: CASM3C Assay for Tissue Factor Biomarker Activity (AID 2283052).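 Also: cell surface tissue factor protein level read by ELISA.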 Particulars: primary human coronary artery smooth muscle cells; actives raise or lower the signal.

Read-out in assay [2]: Interferon-gamma inducible Protein 10 (IP10), CXCL10 (gene 3627)
Nature of the assay: BSK_hDFCGF_IP10: BioMAP Diversity Plus: hDFCGF Assay for Interferon-gamma inducible Protein 10 (IP10) Biomarker Activity (AID 2283053). The settings on record: primary human foreskin fibroblasts; actives raise or lower the signal. In outline: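 Chemical-treated human skin fibroblasts (primary) were sampled at 24 h for IP-10 by ELISA. Both increases and decreases relative to DMSO were scored.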

Read-out in assay [3]: Urokinase-type plasminogen activator receptor (uPAR), PLAUR (gene 5329)
As to the kind of experiment: BSK_CASM3C_uPAR: BioMAP Diversity Plus: CASM3C Assay for Urokinase-type plasminogen activator receptor (uPAR) Biomarker Activity (AID 2283054).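 Also: cell-surface uPAR protein level quantified by ELISA.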 The settings on record: primary human coronary artery smooth muscle cells; actives raise or lower the signal.

Read-out in assay [4]: Vascular cell adhesion molecule 1 (VCAM1), VCAM1 (gene 7412)
Nature of the assay: BSK_CASM3C_VCAM1: BioMAP Diversity Plus: CASM3C Assay for Vascular cell adhesion molecule 1 (VCAM1) Biomarker Activity (AID 2283055).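 Also: VCAM-1 protein level quantified by ELISA on the cells.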 The settings on record: primary human coronary artery smooth muscle cells; actives raise or lower the signal.

Read-out in assay [5]: Collagen III, COL3A1 (gene 1281)
Nature of the assay: BSK_hDFCGF_CollagenIII: BioMAP Diversity Plus: hDFCGF Assay for Collagen III Biomarker Activity (AID 2283056). Particulars: primary human foreskin fibroblasts; actives raise or lower the signal. In outline:
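hDFCGF primary human dermal fibroblasts; 24 h chemical exposure; collagen III by ELISA; bidirectional curve fit vs DMSO baseline (gain or loss of signal).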

Read-out in assay [6]: Epidermal growth factor receptor (EGFR), EGFR (gene 1956)
As to the kind of experiment: BSK_hDFCGF_EGFR: BioMAP Diversity Plus: hDFCGF Assay for Epidermal growth factor receptor (EGFR) Biomarker Activity (AID 2283057). Particulars: primary human foreskin fibroblasts; actives raise or lower the signal. In outline:
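Cell-based multiplexed assay in primary human foreskin fibroblasts. EGFR is read by ELISA 24 h after treatment and compared with DMSO controls.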

Read-out in assay [7]: Interleukin-8 (IL8), CXCL8 (gene 3576)
Nature of the assay: BSK_hDFCGF_IL8: BioMAP Diversity Plus: hDFCGF Assay for Interleukin-8 (IL8) Biomarker Activity (AID 2283058). Particulars: primary human foreskin fibroblasts; actives raise or lower the signal. In outline:
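ELISA read-out of IL-8 from primary human foreskin fibroblast cultures taken 24 h after dosing; values are bidirectional fits relative to DMSO vehicle.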

A short description of assay [8]: BSK_hDFCGF_Proliferation: Cell Proliferation Assessment in the BioMAP Diversity Plus: hDFCGF Assay (AID 2283059).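 Also: curves fitted for both rise and fall of signal versus DMSO baseline.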 The settings on record: primary human foreskin fibroblasts. In outline: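 Steps: dose primary human dermal fibroblasts (foreskin); […] fix in 10% TCA; stain with 0.1% SRB; read 560 nm; fit gain or loss of signal against DMSO.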
Read-out in assay [9]: Macrophage colony-stimulating factor (MCSF), CSF1 (gene 1435)
Nature of the assay: BSK_hDFCGF_MCSF: BioMAP Diversity Plus: hDFCGF Assay for Macrophage colony-stimulating factor (MCSF) Biomarker Activity (AID 2283060). Particulars: primary human foreskin fibroblasts; actives raise or lower the signal. In outline: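 ELISA read-out of M-CSF in human dermal foreskin fibroblast cultures, 24 h after chemical dosing; gain or loss of signal fitted bidirectionally relative to DMSO baseline.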

The nature of assay [10]: BSK_hDFCGF_SRB: Viability Assessment in the BioMAP Diversity Plus: hDFCGF Assay (AID 2283061).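 Also: cells exposed to compound for 24 h before the read.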 The settings on record: primary human foreskin fibroblasts. In outline:
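Primary human foreskin fibroblasts; 24 h post-dose; fixed 10% TCA, stained 0.1% SRB, A560 read; total protein as overt cytotoxicity measure; curves fit bidirectionally vs DMSO control.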

Structures are written as SMILES. Values joined by “and” are separate entries in the source; they are usually repeats but may differ in a detail not shown here. Identical values can stand only once. More than one record can exist for a structure, and the calls need not agree. Active and inactive are the calls of the source. The calls were made as follows: active = hit-call score of the fitted dose curve at least 0.9, where 1 is the maximum; inactive = score below 0.9.

For the compound `CCOC(=O)NCCOc1ccc(Oc2ccccc2)cc1`, the result in assay [1], in assay [2], in assay [3], in assay [4], in [6] and in assay [7] was inactive. Further, the result in assay [10] was inactive. Also, the figures for the concentration at half-maximal activity (AC50) in [5], in assay [8] and in [9] were 12.6 µM (active), 24.7 µM (active) and 23.1 µM (active), respectively.
Turning to `OB(O)O`, the outcome in assay [1], in [2], in [3], in assay [4], in assay [5] and in assay [6] was inactive. The result in assay [8], in [9] and in assay [10] was inactive.
`CCOC(=O)[C@H](C)Oc1ccc(Oc2nc3ccc(Cl)cc3o2)cc1`: the outcome in assay [1], in [2], in assay [3], in [4], in assay [6] and in [7] was inactive. For the same compound, the result in assay [9] was inactive. For the same compound, the results for the half-maximal activity concentration (AC50) in [5], in [8] and in assay [10] were 3.97 µM (active), 24.9 µM (active) and 0.508 µM (active), respectively.
In the case of `N#CSCSc1nc2ccccc2s1`, the AC50 – broadly, the midpoint of the concentration-response curve, whichever way the signal moves – in assay [1] was 1.85 µM (active); in [2], 1.49 µM (active) and 227 nM (active); in [3], 5.35 µM (active) and 30 µM (active); in assay [4], 6.34 µM (active) and 27.7 µM (active); in assay [5], 1.19 µM (active) and 424 nM (active); in [6], 2.01 µM (active). The concentration at half-maximal activity (AC50) was 632 nM (active) and 148 nM (active) in assay [8]; 1.56 µM (active) and 1.28 µM (active) in assay [9]; 1.08 µM (active) and 155 nM (active) in [10]. Further, the result in assay [1] and in [6] was inactive.
With `Cc1nn(C)c(Oc2ccccc2)c1C=NOCc1ccc(C(=O)OC(C)(C)C)cc1`, the result in assay [1], in [3], in assay [4] and in assay [7] was inactive. Further, the AC50 in assay [2] is 27.9 µM (active); in [5], 4.21 µM (active); in [6], 3.95 µM (active); in assay [8], 6.94 µM (active); in assay [9] it was 18.8 µM (active); in assay [10], 15.4 µM (active).
Turning to `CCCCOC(=O)[C@@H](C)Oc1ccc(Oc2ccc(C(F)(F)F)cn2)cc1`, the outcome in assay [1], in assay [2], in assay [3], in assay [4], in assay [5] and in [6] was inactive. Besides, the outcome in assay [8], in [9] and in [10] was inactive.
With `CCCN(CCC)c1c([N+](=O)[O-])cc(C(F)(F)F)c(N)c1[N+](=O)[O-]`, the outcome in assay [1], in assay [3], in [4] and in assay [6] was inactive. For the same compound, the concentration at half-maximal activity (AC50) is 31.3 µM (active) in [2]; 31.4 µM (active) in [5]; 26.7 µM (active) in [8]; 27.9 µM (active) in assay [9]; 33.3 µM (active) in assay [10].
Consider `C[C@]12CC[C@@H]3c4ccc(O)cc4C[C@@H](CCCCCCCCCS(=O)CCCC(F)(F)C(F)(F)F)[C@H]3[C@@H]1CC[C@@H]2O` (stereo not given in full), for which the result in [1], in [2], in assay [3], in assay [4], in assay [5] and in assay [6] was inactive. In addition, the outcome in assay [7], in assay [9] and in [10] was inactive. Besides, the AC50 in assay [8] was 4.75 µM (active).
Regarding `S=C([S-])NCCNC(=S)[S-].[Mn+2]`, the outcome in assay [1], in assay [3], in [4], in assay [7] and in assay [10] was inactive. Also, the AC50 in assay [2] was 30.7 µM (active); in assay [5], 29.1 µM (active); in [6], 0.149 µM (active); in [8], 8.5 µM (active); in assay [9], 25.8 µM (active).
On to `C[C@]12C[C@H](O)[C@H]3[C@@H](CCC4=CC(=O)CC[C@@]43C)[C@@H]1CC[C@@H]2C(=O)CO`, for which the result in assay [1], in assay [2], in [3], in assay [4], in assay [5] and in assay [6] was inactive. Besides, the outcome in assay [7], in assay [8] and in [10] was inactive.
In the case of `CCOC(=O)C(C)Oc1ccc(Oc2nc3ccc(Cl)cc3o2)cc1` (stereo not given), the outcome in assay [1], in [2], in [3], in assay [4], in [5] and in [6] was inactive. Further, the result in assay [9] and in assay [10] was inactive. The AC50 in assay [8] is 13.2 µM (active).
For the compound `CN(C)C(=O)Nc1ccc(Cl)c(Cl)c1`, the outcome in assay [1], in [2], in [3], in assay [4], in [5] and in [6] was inactive. Moreover, the outcome in assay [7], in assay [8], in [9] and in [10] was inactive.
For the compound `CCCCOC(=O)C(C)Oc1ccc(Oc2ccc(C(F)(F)F)cn2)cc1` (stereo not given), the outcome in assay [1], in assay [2], in assay [3], in [4], in assay [5] and in [6] was inactive. Also, the outcome in assay [7], in [8], in assay [9] and in assay [10] was inactive.
As for `COC(=O)c1ccccc1S(=O)(=O)NC(=O)Nc1nc(OC(F)F)cc(OC(F)F)n1`, the result in assay [1], in assay [2], in assay [3], in assay [4], in assay [5] and in assay [6] was inactive. The outcome in assay [8], in assay [9] and in assay [10] was inactive.
On to `CCN(CC)C(=O)c1cccc(C)c1`, for which the outcome in assay [1], in assay [2], in assay [3], in [4], in assay [5] and in assay [6] was inactive. Moreover, the result in [7], in assay [8], in assay [9] and in [10] was inactive.

The values above are taken from PubChem BioAssay (EPA / NIEHS).
